D2 ag-1 = activates the human D2 dopamine receptor | P14416 | 0.084% of 360,000 active | activation, % (concentration not given with the values) | DiscoveRx PathHunter D2 beta-arrestin, luminescence, 90 min; 100% = 57 uM dopamine signal; in the data active = activation above about 40%; inconclusive = between about 15% and that limit
Target sequence (P14416 whole entry, looked up): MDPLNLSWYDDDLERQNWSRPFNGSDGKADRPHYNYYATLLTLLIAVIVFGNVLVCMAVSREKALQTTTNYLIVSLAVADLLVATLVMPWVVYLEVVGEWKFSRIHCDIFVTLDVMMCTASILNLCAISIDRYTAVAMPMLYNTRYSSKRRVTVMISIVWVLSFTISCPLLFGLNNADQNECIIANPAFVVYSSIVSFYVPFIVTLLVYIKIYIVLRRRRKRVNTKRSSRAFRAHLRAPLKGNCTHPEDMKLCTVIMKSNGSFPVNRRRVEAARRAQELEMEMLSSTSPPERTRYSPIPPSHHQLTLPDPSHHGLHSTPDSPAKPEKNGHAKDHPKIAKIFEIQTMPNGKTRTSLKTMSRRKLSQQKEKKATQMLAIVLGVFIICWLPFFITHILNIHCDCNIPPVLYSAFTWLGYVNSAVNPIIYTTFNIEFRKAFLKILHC
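DiscoveRx PathHunter D2 beta-arrestin cells (2,100/well) attached overnight, then compound-stimulated 90 min at 37 C in HBSS/10 mM HEPES/0.1% Tween-20 buffer; beta-galactosidase complementation read by luminescence after 1 h at ambient temperature. Dopamine 57 uM final (EC100) as control.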
D2 ag-2 = D2 dopamine receptor (human) agonism | P14416 | HEK293 T-REx D2 cells, calcium flux agonist mode | activation, % at 2 µM | 0.53% of 340,000 active | AID 485358;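 active = activation over 3 SD above normal in the single-dose calcium agonist read, cut at about 30% in these data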
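Agonism is scored from calcium flux in a force-coupled, inducible HEK293 cell line expressing D2, read kinetically for 180 s after compound addition against dopamine controls.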
D2 PAM-1 = positive allosteric modulators of human D2 dopamine receptor. P14416. DiscoveRx D2 beta-arrestin cells, luminescence, 90 min; 100% = 57 uM dopamine signal. potentiation, % (test concentration not listed). 0.23% of 360,000 active; in the data active = potentiation above about 50%; inconclusive = mostly about 30% to 49%
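PathHunter beta-arrestin assay in DiscoveRx D2 cells. Compounds were added with an EC20 of dopamine (50 nM final) for 90 min at 37 deg C. Luminescence was read 1 h after detection reagent, with 57 uM dopamine as the EC100 control.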
D2 PAM-2 = positive allosteric modulators of human D2 dopamine receptor | potentiation, % at 10 µM | P14416 | 0.34% of 340,000 active | AID 485347 | HEK293 T-REx D2, calcium flux, EC20 dopamine potentiation;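 active = potentiation over 3 SD above the plate norm, cut at about 30% in these data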
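Potentiation of an EC20 dopamine calcium response measured kinetically over 180 s, after a preceding 180 s compound-only read flagging agonists. Cells: inducible Hek293 Trex D2 line, 4000/well, cultured overnight at 30 C before dye loading.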
D2 antag = antagonizes the human D2 dopamine receptor. HEK293 TREx D2 cells, calcium flux, dopamine EC80. inhibition, % at 10 µM. 2% of 340,000 active; in the data active = inhibition above about 30%; inactive = below that, where a call was filed
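In this primary screen, negative modulation is detected by tracking calcium flux after an EC80 dopamine challenge in inducible HEK293 T-REx D2 cells preexposed to test compound for 180 s.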
D3 ag = D3 receptor agonism confirmed, beta-arrestin readout | shares compounds with D2 ag-2 | DiscoveRx D3 beta-arrestin cells, luminescence, 90 min | Potency, µM (doses to about 76.9 µM), usual class: activators | 4% of 2,300 active; note: nearly all actives have a fitted effect of over 70% in size
D2 ag-3 = activates human D2 dopamine receptor in D3 counterscreen | shares compounds with D2 ag-2 | 5.9% of 2,300 active | Potency, µM (top dose mostly 76.9 µM), actives largely listed as activators | DiscoveRx PathHunter D2 beta-arrestin, luminescence, 90 min; response scale: percent relative to full dopamine signal; note: nearly all actives have a fitted effect of over 70% in size
A number is an active result; - = inactive; ? = inconclusive; . = no result given. Most compounds without a hit are left out; they make up all but 2.4% or so of the library. Unless noted, calls come from the whole dose curve; as a rule, active = well fitted activation curve with a large enough effect; inconclusive = small, poorly fitted or top-dose-only effect; inactive = flat fitted curve, though single readings scatter.

SMILES | D2 ag-1 | D2 ag-2 | D2 PAM-1 | D2 PAM-2 | D2 antag | D3 ag | D2 ag-3
O=C1SCCC1NC(=O)C(c1ccccc1)c1ccccc1 (stereo not given) | - | - | - | - | - | . | .
FC(F)(F)c1ccc(N2CCOCC2)c(NC2=NCCCCC2)c1 | - | - | - | - | - | . | .
Cc1c(C(=O)N2CCN(Cc3ccc4c(c3)OCO4)CC2)sc2ncnc(N3CCN(c4ccccc4F)CC3)c12 | ? | . | - | . | . | - | ?
OC(COc1ccc(Cl)c2ccccc12)CN1CCN(c2ccccn2)CC1 (stereo not given) | - | 53.6 | - | - | 35.5 | 14.1µM | ?
O=c1[nH]cnc2sc3c(c12)CN(Cc1ccccc1)CC3 | ? | 77.9 | - | - | 73.8 | - | -
CCOC(=O)c1sc(-c2ccccc2)nc1C | - | - | - | - | - | . | .
Cc1ccc(-n2ncc(C(=O)N3CCN(c4cccc(C)c4)C(C)C3)c2C2CCN(C(=O)OC(C)(C)C)CC2)cc1 (stereo not given) | . | - | . | - | . | . | .
COc1ccc(CCNC(=O)c2ccc3c(c2)CCN3S(=O)(=O)c2ccc(C)cc2)cc1 | . | . | . | - | . | . | .
COc1ccc([N+](=O)[O-])cc1NC(=O)CCN1CCN(c2ccccc2OC)CC1 | - | 65.8 | - | - | 101.1 | - | -
CC(C)(C)c1ccc(C(=O)NNc2ncnc3c2cnn3-c2ccccc2)cc1 | . | - | . | - | . | . | .
CCCOc1ccc(-c2c(=O)n(OCC(=O)OCC)c3ccccc3[n+]2[O-])cc1 | - | - | - | - | - | . | .
COc1cccc(-n2c(N)cc(=O)nc2SCC(=O)N2CCN(c3ccccc3)CC2)c1 | - | - | - | - | - | - | -
Cc1cc(C)nc(/N=C(\N)Nc2ccc(SC(F)F)cc2)n1 | - | 49 | - | - | - | - | -
CCOc1ccccc1C(=O)NCC(=O)NNC(=O)CN(C)S(=O)(=O)c1ccc(Cl)cc1 | ? | . | - | . | . | ? | ?
CNC(=O)N(O)C1N(/N=C/c2cc(Br)ccc2O)C(=S)SC1(C)C (stereo not given) | 59.0 | 47.7 | - | - | 49.5 | - | ?
Cc1cccc(NC(=O)N2CC=C(c3c[nH]c4ccccc34)CC2)c1C | . | - | . | - | . | . | .
Cc1cc(C)n(-c2nnc(Nc3ccc(C)c(Cl)c3)c3ccccc23)n1 | . | - | . | - | . | . | .
COc1ccc(Cl)cc1NC(=O)CSc1c2c(nc3ccccc13)CCC2 | . | - | . | - | . | . | .
COc1cc(/C=C/C(=O)Nc2ccc3nc4n(c(=O)c3c2)CCCC4)cc(OC)c1OC | - | - | - | - | - | . | .
COc1ccc(CC(=O)Nc2ccc(F)c(F)c2F)cc1S(=O)(=O)N1CCOCC1 | - | - | - | - | - | - | -
COc1ccc(N(CC(=O)NCCOc2ccccc2)S(=O)(=O)c2ccc(C)cc2)cc1 | - | - | - | - | - | - | -
CC1CC1c1ccc(/C=C(\C#N)C(=O)Nc2ccccc2Cl)o1 (stereo not given) | - | . | - | . | . | . | .
CSCCC(NC(=O)c1ccccc1)C(=O)NCCCSc1ccccc1 (stereo not given) | - | - | - | - | - | - | -
O=C(OCc1cc2ccccc2[nH]c1=O)c1cccc([N+](=O)[O-])c1 | - | - | - | - | - | . | .
CSCCC(NC(=O)c1ccccc1Cl)C(=O)Nc1ccncc1 (stereo not given) | - | - | - | - | - | - | ?
SMILES | D2 ag-1 | D2 ag-2 | D2 PAM-1 | D2 PAM-2 | D2 antag | D3 ag | D2 ag-3
CN1Cc2ccccc2N(CC(=O)NCc2ccccc2)C1=O | - | . | - | - | . | . | .
COc1cccc(S(=O)(=O)NCc2ccc(C(=O)N3CCN(c4ccccc4OC)CC3)cc2)c1 | . | . | . | - | . | - | -
O=C(NCc1ccco1)c1sc(=S)n2c1[nH]c(=O)c1ccccc12 | - | - | - | - | - | - | -
COc1ccc(Cl)cc1S(=O)(=O)N1CCN(C(=O)c2cc(-c3ccc(Br)cc3)n[nH]2)CC1 | . | - | . | - | . | . | .
CCN(CC)c1ccc2cc(S(=O)(=O)c3ccc(C)cc3)c(=O)oc2c1 | - | - | - | - | - | - | -
CC[n+]1c(-c2ccc(C)cc2)csc1Nc1c(C)n(C)n(-c2ccccc2)c1=O | - | 66.1 | - | - | 51.5 | - | -
Nc1c(C(=O)c2ccc(Cl)cc2)sc2nsc(SCCN3CCOCC3)c12 | - | - | - | - | - | - | -
CC(=O)N1CCc2cc(S(=O)(=O)NCCCN3CCN(Cc4ccccc4)CC3)ccc21 | - | 42 | - | - | 44 | - | -
Fc1ccccc1N1CCN(CC2CC3C=CC2C3)CC1 (stereo not given) | ? | 79 | - | - | 74 | ? | ?
CC(=O)c1ccc(NC(=O)Cn2cnc(S(=O)(=O)N3CCc4ccccc43)c2)cc1 | - | 54 | - | - | - | - | -
Cc1ccccc1[C@@H](NC(=O)OC(C)(C)C)C(=O)OC(C)(C)C | - | - | - | - | - | - | -
CCc1noc(C)c1C(=O)N1CCCSC1=Nc1ccccc1C(C)C | - | - | - | - | - | . | .
COc1ccc(NC(=O)N2CCCC(c3ccccc3)C2)cc1 (stereo not given) | - | . | - | . | . | - | -
CC1CCCC(C)N1C(=O)CN1C(=O)C(C)(C)Oc2ccc(C(=O)NC3CCCCC3)cc21 (stereo not given) | - | - | - | - | - | . | .
O=C(CN1CCN(c2ccccc2)CC1)N1CCc2ccccc21 | - | - | - | - | - | . | .
COc1ccc(/C=C/C(=O)NC(=S)NN2CCCCC2c2cccnc2)cc1OC (stereo not given) | - | 49.0 | - | - | - | - | -
CC(C)(O[C@@H]1O[C@H](CO)[C@@H](O)[C@H](O)[C@H]1O)[C@@H]1CC=C(C(=O)O)CC1 | - | - | - | - | - | - | -
CCC1CCc2c(sc(NC(=O)C3CC=CCC3C(=O)O)c2C#N)C1 (stereo not given) | ? | 62 | - | - | - | 16µM | ?
N#Cc1ccc(S(=O)(=O)N2CCC(C(=O)N3CCN(Cc4ccc5c(c4)OCO5)CC3)CC2)cc1 | ? | 35 | - | - | 43 | - | ?
O=C(CN1C(=O)COc2ccccc21)NCCCN1CCN(c2ccccc2F)CC1 | - | 56 | - | - | 78 | - | -
COc1ccc(OCc2cc(C(=O)NC3CCc4ccccc43)no2)c(Cl)c1 (stereo not given) | - | 58.5 | - | - | - | - | -
S=C(Nc1ccc(Oc2ccccc2)cc1)N(CCCN1CCOCC1)Cc1ccccn1 | - | - | - | - | - | . | .
Cc1ccc(CSCC(=O)N2CCN(Cc3ccc4c(c3)OCO4)CC2)cc1 | - | 45.0 | - | - | - | - | -
COc1cccc(C(=O)NCCN2CCN(c3ccccc3)CC2)c1 | . | . | . | . | . | ? | -
Cc1ccc(CNc2ncccc2-c2nc(-c3ccc(Cl)cc3)no2)cc1 | . | - | . | - | . | . | .
O=C(C1CCCN1S(=O)(=O)c1cccc2cccnc12)N1CCN(c2ccccc2)CC1 (stereo not given) | - | - | - | - | - | - | -
